# Screening results: PubChem, National Center for Advancing Translational Sciences (NCATS)
# Pol kappa inh: DNA polymerase kappa (human) inhibition | Q9UBT6 | purified Pol kappa, fluorescent DNA synthesis assay, 10 min | Potency, µM (titrated, usually from 107 µM), inactives show at the top dose activity, negative = inhibition, hits mostly inhibitors | actives 0.53% (n = 400,000) | AID 588579; further: on the % scale 0 is the no-effect control and ±100 the full control effect
#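 First, compounds were pin-transferred onto 10 nM Pol kappa. After 15 min at room temperature, substrate was added to 50 nM final. Fluorescence was then measured kinetically at 0 and 10 min.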
# Pol eta inh: blocks human DNA polymerase eta activity. Q9Y253. recombinant Pol eta, fluorescent DNA replication assay. Potency, µM (series often up to 114 µM), inactives show at the highest dose activity change, negative = inhibition, actives largely listed as inhibitors. actives 1.2% (n = 390,000). AID 588591; further: on the % scale 0 is the no-effect control and ±100 the full control effect
# Target sequence (Q9Y253 whole entry, looked up): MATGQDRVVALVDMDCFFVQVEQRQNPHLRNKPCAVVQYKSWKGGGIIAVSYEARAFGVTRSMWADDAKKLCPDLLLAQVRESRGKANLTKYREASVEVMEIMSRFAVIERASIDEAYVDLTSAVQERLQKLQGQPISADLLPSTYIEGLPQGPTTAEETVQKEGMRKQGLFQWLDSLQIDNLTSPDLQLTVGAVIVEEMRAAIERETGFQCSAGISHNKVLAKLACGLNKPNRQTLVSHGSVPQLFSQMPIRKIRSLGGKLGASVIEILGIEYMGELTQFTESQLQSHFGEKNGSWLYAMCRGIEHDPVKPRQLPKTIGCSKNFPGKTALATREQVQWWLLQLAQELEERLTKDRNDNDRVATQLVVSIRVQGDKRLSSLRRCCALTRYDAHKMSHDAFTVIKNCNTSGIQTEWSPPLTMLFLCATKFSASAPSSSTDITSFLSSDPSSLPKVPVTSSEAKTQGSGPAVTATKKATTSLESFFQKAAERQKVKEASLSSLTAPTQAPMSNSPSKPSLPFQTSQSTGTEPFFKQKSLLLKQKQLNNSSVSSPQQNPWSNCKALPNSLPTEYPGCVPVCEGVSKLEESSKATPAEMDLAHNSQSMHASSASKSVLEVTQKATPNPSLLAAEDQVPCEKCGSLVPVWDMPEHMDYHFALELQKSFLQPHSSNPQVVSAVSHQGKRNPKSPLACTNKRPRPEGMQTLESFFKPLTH
#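 Pol eta (10 nM) was preincubated with compounds for 15 min at room temperature, after which fluorescent replication substrate (50 nM final) was added to start the reaction. Fluorescence was read kinetically at 0 and 10 min.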
# FEN1 inhibitor: inhibitors of human flap endonuclease 1. Recombinant FEN1 flap cleavage, fluorescence, 15 min. Potency, µM (doses to about 114 µM), for inactives: top-dose activity change, negative = inhibition, usual class: inhibitors. actives 0.35% (n = 390,000); further: on the % scale 0 is the no-effect control and ±100 the full control effect; nearly all actives have a fitted effect of over 65% in size
#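 With each library titrated from low to high concentration, compounds met 10 nM FEN1 for 15 min at room temperature before 50 nM substrate was added; readings at 0 and 15 min fed four-parameter Hill curve fits.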
# POLI inh: blocks human DNA polymerase iota activity. Q9UNA4. Pol iota fluorescent replication assay, 10 min. Potency, µM (doses to about 115 µM), for the others: at the highest dose activity, negative = inhibition, hits mostly inhibitors. actives 1% (n = 390,000). AID 588590
#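 Pol iota at 10 nM preincubated 15 min with compounds at room temperature; reaction started with fluorescent substrate, 50 nM final. Fluorescence read kinetically at 0 and 10 min; buffer-only wells as negative control.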
# WRN inhibitor: blocks human WRN helicase. Q14191. WRN helicase unwinding, fluorescent forked duplex, kinetic. Potency, µM (top dose mostly 114 µM), for the others: at the top dose activity change, negative = inhibition, usual class: inhibitors. actives 0.46% (n = 360,000); further: on the % scale 0 is the no-effect control and ±100 the full control effect; nearly all actives have a fitted effect of over 55% in size
#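 Kinetic red-fluorescence monitoring (525/598 nm) tracks WRN helicase activity after 100 nM fluorophore-quencher forked duplex and 2 mM ATP are added to 20 nM enzyme pretreated 15 min at room temperature with compound.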
# POLB inh: blocks human DNA polymerase beta activity; Pol beta primer extension/strand displacement, fluorescence kinetic; actives 1.3% (n = 340,000); AID 485314; Potency, µM (doses to about 114 µM), for the others: at the top dose activity change, negative = inhibition, actives largely listed as inhibitors; further: on the % scale 0 is the no-effect control and ±100 the full control effect
#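 Homogeneous kinetic assay of primer extension and strand displacement by 10 nM Pol beta, preincubated 15 min at room temperature with compound before 50 nM substrate (final) was added. Read at 0 and 10 min; four-parameter Hill fit.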
# Active calls of the source: *; ? = inconclusive; . = no result given; [ ] = another dose, or the depositor's remark. Hits are enriched below; roughly 2.4% of the tested compounds scored in any of these assays. The call rests on the fitted dose curve; in most records, active means well fitted curve in the direction sought with a large enough effect; inconclusive means small, poorly fitted or top-dose-only effect, or another doubt; inactive means no such curve, though single readings can be large; an effect the other way counts as inactive or inconclusive. Potency means the concentration at half of the fitted maximal effect.
SMILES,Pol kappa inh,Pol eta inh,FEN1 inhibitor,POLI inh,WRN inhibitor,POLB inh
CCC(C)C(NC(=O)OC(C)(C)C)C(=O)NC1COC2CC(n3cc(C)c(=O)[nH]c3=O)OC12 (configuration not stated),13%,.,16%,5%,.,.
COc1ccc(C(=O)COC(=O)/C=C/c2ccccc2)c(OC)c1,45µM*,40µM*,-10%,35µM*,-3%[11.6 µM],.
Nc1nc(Cl)nc2c1ncn2[C@@H]1O[C@H](COP(=O)(O)OP(=O)(O)OP(=O)(O)O)[C@@H](O)[C@H]1O,1%[60.1 µM],.,.,.,.,.
COC(=O)c1ccc(-n2nnc(-c3nsc(NC(=O)c4ccc(Cl)cc4)n3)c2C)cc1,-9%,-23%,10%,?,.,56µM*
Cc1nn(Cc2ccc(Cl)cc2)c(C)c1NC(=O)CCCn1nc([N+](=O)[O-])c(Cl)c1C,-17%,0%,-5%,11%,-1%,89µM*
COc1cccc(C2=CC(c3ccccc3F)n3ncc(C(=O)Nc4ccc(C)cc4)c3N2)c1 (configuration not stated),-9%[60.1 µM],-18%,-20%,-2%,.,28µM*
CCc1ccc(-n2nc3cc(C)c(NC(=O)c4cc(Cl)ccc4OC)cc3n2)cc1,3%,-19%,0%,21%,.,2%
CCn1c(SCC(=O)N/N=C(\C)c2ccco2)nnc1-c1ccccc1,5%,-6%,-4%,13%,1%,13%
N#C/C(=C\c1ccncc1)c1nc2ccccc2[nH]1,-15%,-20%,-10%,118%,-1%,0%
CNc1ccccc1,-3%,-13%,-7%,-6%,6%,.
Cc1ccc(N2CC(C(=O)Nc3nnc(SCCC4OCCO4)s3)CC2=O)cc1 (configuration not stated),-11%,?,4%,35%,-30%,6%
COc1ccc(Cl)c(Cn2c(NCc3ccco3)nc3c2c(=O)n(C)c(=O)n3C)c1,?,?,4%,?,?,14µM*
CN(C)/C=N/c1nc2c(ncn2C2CC(O)C(CO)O2)c(=O)[nH]1 (configuration not stated),11%,.,1%,-18%,.,.
Cc1ccc(C(C2=C(O)CC(C)(C)CC2=O)C2C(=O)CC(C)(C)CC2=O)s1 (configuration not stated),-13%,4%,-9%,-17%,56µM*,2%
N#Cc1cccc(-c2cncnc2NCc2cccs2)c1,5%[60.1 µM],.,.,.,.,.
N#CC1=C(N)n2c(s/c(=C\c3cccs3)c2=O)=C(C#N)C1c1cccs1 (configuration not stated),?,45µM*,?,?,-11%[11.6 µM],?
Cc1c(Cl)cccc1NC(=O)CNc1cccc(S(=O)(=O)N(C)C)c1,-6%,-11%,2%,11%,-5%,79µM*
Cc1ccc2cc(C#N)c(SCC(=O)NCc3ccco3)nc2c1,-43%,?,2%,?,-20%,22µM*
COC(=O)c1cccc(-c2ccc(C(c3c(C)[nH][nH]c3=O)c3c(C)[nH][nH]c3=O)o2)c1,-7%,-5%,-24%,7.1µM*,?,?
O=C(NCc1ccc2c(c1)OCO2)c1cccc2c1C(=O)N(C1CCCCC1)C2,-7%,-4%,-15%,-15%,-1%,-3%
CC(=O)C(C(C)=O)C(NC(=O)c1cccnc1)(C(F)(F)F)C(F)(F)F,-9%,-8%,10%,-2%,89µM*,3%
CC[C@@]1(O)C[C@H](O[C@H]2C[C@@H](N(C)C)[C@@H](O[C@H]3C[C@@H](O)[C@@H](O[C@H]4CCC(=O)[C@@H](C)O4)[C@@H](C)O3)[C@@H](C)O2)c2c(cc3c(c2O)C(=O)c2c(O)cccc2C3=O)[C@H]1C(=O)OC,4.5µM*,.,.,.,.,.
O=C1NC2c3c(I)sc(I)c3C(=O)C2O1 (configuration not stated),-25%,4%,-14%,-4%,-10%,.
CCCNC(=O)COC(=O)c1c2c(nc3ccccc13)CCC2,?,50µM*,-3%,25µM*,-28%,50µM*
Oc1c(Br)cc(/C=N/n2c(-c3ccccc3)n[nH]c2=S)c(O)c1Br,40µM*,10µM*,?,?,?,88%
